S1P2 antag – human S1P2 receptor antagonists, primary screen, cell-based; Sphingosine 1-phosphate receptor 2 (Homo sapiens), O95136; cell-based S1P2 antagonist assay, inhibition at 5 uM; inhibition, % at 5 µM; 0.21% of 97,000 active; AID 736, 2007; in the data active = inhibition above about 45%;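 note: CRE beta-lactamase reporter cells expressing human S1P2 stimulated with S1P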
Target sequence (O95136 whole entry, looked up): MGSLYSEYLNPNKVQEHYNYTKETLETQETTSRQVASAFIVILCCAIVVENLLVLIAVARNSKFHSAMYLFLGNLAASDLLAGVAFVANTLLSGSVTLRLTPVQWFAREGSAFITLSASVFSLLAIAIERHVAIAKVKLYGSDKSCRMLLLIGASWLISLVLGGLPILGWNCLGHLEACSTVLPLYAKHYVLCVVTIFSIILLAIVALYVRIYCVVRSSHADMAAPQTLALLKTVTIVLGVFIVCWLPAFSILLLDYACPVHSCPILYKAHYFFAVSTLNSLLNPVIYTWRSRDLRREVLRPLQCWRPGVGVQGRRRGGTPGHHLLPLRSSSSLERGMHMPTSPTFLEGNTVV
S1P2 agonist – S1P2 receptor agonists, primary screen, cell-based; Sphingosine 1-phosphate receptor 2 (Homo sapiens), O95136; S1P2-expressing cell line, agonist reporter read-out; activation, % at 4.5 µM; 0.46% of 97,000 active; in the data active = activation above about 16%
GALR2 antag – GALR2 antagonists in receptor-expressing cells, primary screen | inhibition, % at 4 µM | 0.39% of 140,000 active | Galanin receptor type 2 (Homo sapiens), O43603 | antagonist mode;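 note: cells stimulated with galanin 1-16 at roughly its EC80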
GALR2 ag – GALR2 receptor agonists, primary screen, cell-based | GALR2-expressing cells, agonist activation read-out | activation, % (no concentration beside the values) | 0.48% of 140,000 active; in the data active = activation above about 5%, passing the limit was not always enough
GALR2 agon conf – GALR2 agonists, retest of hits, confirmation, cell-based; GALR2-expressing cells, agonist activation; shares compounds with GALR2 ag; activation, % at 5.6 µM; 10% of 460 active; in the data active = activation above about 8.4%
BLA act counter – activators of NFAT-driven beta-lactamase reporter, confirmation, counter-screen for GALR2 agonist project, CHO NFAT-bla cells, FRET readout. 10% of 460 active. AID 865, 2007. activation, % at 5.6 µM. shares compounds with GALR2 ag. beta-lactamase FRET activation;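 active = activation above the screen-wide mean activation plus 3 SD, cut at about 8% in these data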
GALR2 ant conf – GALR2 antagonists, retest of hits, confirmation, cell-based; shares compounds with GALR2 antag; GALR2-expressing cells, antagonist mode, inhibition; inhibition, % at 4 µM; 60% of 480 active; AID 866, 2007;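 note: cells stimulated with galanin at about its EC80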
BLA inh counter – inhibitors of NFAT-driven beta-lactamase reporter, confirmation, counter-screen for GALR2 antagonist project, CHO NFAT-bla cells, FRET readout; shares compounds with GALR2 antag; thapsigargin-stimulated; inhibition, % at 4.2 µM; 36% of 480 active; AID 867, 2007;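 active = inhibition above the mean inhibition across tested compounds plus 3 SD, cut at about 27% in these data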
Of the large screens only hits and unclear results are named; the others gave an inactive call (follow-up assays come after a bar, where shown). Compounds with a hit are over-represented: about 1.2% of the library has one in this group of screens. Cut-off read from the data, not from the text of the source, unless noted: active = inhibition above about 27%; inactive = the rest.

CCN(CC)C(c1ccc(F)cc1)c1nnnn1C1CCCCC1 (stereo unspecified)	GALR2 ag 9.8 | GALR2 agon conf inactive | BLA act counter inactive
Brc1ccc(-c2ccc(/C=N/Nc3nc4ccccc4[nH]3)o2)cc1	GALR2 antag 29, GALR2 ag 23 (no result: S1P2 antag, S1P2 agonist) | GALR2 agon conf 9.5 | BLA act counter 17 | GALR2 ant conf inactive | BLA inh counter inactive
Cc1ccc2nc3c(cc(C(=O)NCC4CCCO4)n3C)c(=O)n2c1 (stereo unspecified)	none
Cc1cc(/C=N/NC(=O)Cn2c3ccccc3c(=O)c3ccccc32)c(C)n1-c1ccccc1	none | GALR2 agon conf inactive | BLA act counter inactive
CN(NC(=O)C(C)(C)C)c1nc(-c2ccccc2)nnc1C(F)(F)F	none | GALR2 agon conf inactive | BLA act counter inactive
COC(=O)c1c(C)[nH]c(C(=O)/C=C/c2cccc(Cl)c2)c1C	none (no result: S1P2 antag, S1P2 agonist)
Nn1c(SCc2cccc(C(F)(F)F)c2)nnc1-c1ccco1	none
CCCC(=O)c1ccc(N2CCN(C(=O)OCC)CC2)c(F)c1	GALR2 ag 30 | GALR2 agon conf inactive | BLA act counter inactive
COC(=O)c1cn(NC(=O)c2cccc(F)c2)c(=O)c2ccccc12	GALR2 ag 18 | GALR2 agon conf inactive | BLA act counter inactive
COCCNC(=O)CCc1c(C)nc2c(-c3ccc(F)cc3)c(C)nn2c1C	GALR2 ag 42 | GALR2 agon conf inactive | BLA act counter inactive
Oc1ccc(Nc2nc3ccccc3nc2Nc2ccc(O)cc2)cc1	GALR2 antag 32 | GALR2 ant conf 34 | BLA inh counter 33
CCn1cc(C2=NOC(C(=O)Nc3cc(C)nn3-c3ccccc3)C2)c(C)n1 (stereo unspecified)	GALR2 ag 11 (no result: S1P2 antag, S1P2 agonist) | GALR2 agon conf inactive | BLA act counter inactive
CCN(CC)Cc1c(O)c(Cl)cc2c(C)c(C)c(=O)oc12	none
O=C(NC1CCCCCC1)c1cccnc1Sc1ccccc1	none (no result: S1P2 antag, S1P2 agonist)
O=C(CSc1nc2ccccc2c(=O)[nH]1)Nc1ccc(S(=O)(=O)N2CCCC2)cc1	none
O=C(/C=C/c1ccco1)Nc1cc(Cl)ccc1C(=O)O	GALR2 ag 12 (no result: S1P2 antag, S1P2 agonist) | GALR2 agon conf inactive | BLA act counter inactive
COc1ccc(CCN2CCC(Nc3nc4ccccc4n3Cc3ccc(F)cc3)CC2)cc1	GALR2 ag 25 (no result: S1P2 antag, S1P2 agonist) | GALR2 agon conf 18 | BLA act counter inactive
Cc1nc2c(-c3ccc(F)cc3)c(C)nn2c(C)c1CCC(=O)NCCN1CCOCC1	none
CCCCN1C(=O)C(O)=C(C(C)=O)C1c1ccccc1 (stereo unspecified)	GALR2 ag 172 | GALR2 agon conf inactive | BLA act counter inactive
CC1=C/C(=N\OS(=O)(=O)c2ccccc2)C(C(C)C)=CC1=O	GALR2 antag 47, GALR2 ag 9.6 (no result: S1P2 antag, S1P2 agonist) | GALR2 agon conf 11 | BLA act counter inactive | GALR2 ant conf 52 | BLA inh counter 29
Cc1ccc(C(=O)NNC(=O)CSc2nnc3c(n2)[nH]c2ccc(C)cc23)cc1	none
CCOc1ccc(CCNC(=O)COC(=O)c2nc3nc(C)cc(C)n3n2)cc1OCC	none (no result: S1P2 antag, S1P2 agonist)
Brc1ccc(-c2ccc(/C=N/Nc3nncc(-c4ccccc4)n3)o2)cc1	none
COc1cc(SC#N)ccc1N=Cc1c(C)[nH]n(-c2ccc(C)c(C)c2)c1=O	GALR2 ag 12 (no result: S1P2 antag, S1P2 agonist) | GALR2 agon conf inactive | BLA act counter inactive
COc1ccccc1CNC(=O)c1nn(-c2ccc(C)cc2)c(=O)c2c1c1ccccc1n2C	none
O=C(CC1NC(=O)NC1=O)Nc1ccc(Cl)cc1 (stereo unspecified)	none
COc1ccc(C(=O)NCC(=O)OCC(=O)N2CCCc3ccccc32)cc1	none (no result: S1P2 antag, S1P2 agonist)
Cc1ccccc1OCC(=O)NNC(=O)CN1C(=O)c2ccccc2C1=O	none (no result: S1P2 antag, S1P2 agonist)
CC(C)NC(=O)NC(=O)CSc1ccccc1F	none (no result: S1P2 antag, S1P2 agonist)
CCc1cccc(C)c1NC(=O)CCCC(=O)O	none
O=C(CC1Nc2ccccc2NC1=O)Nc1cc(Cl)cc(Cl)c1 (stereo unspecified)	GALR2 ag 13 | GALR2 agon conf 12 | BLA act counter 9.9
O=C1c2ccccc2C(=O)N1Cc1cc(-c2ccc(Cl)cc2)no1	none
Cc1cc(SCC(=O)c2cccs2)n2nc(C)c(-c3ccccc3)c2n1	none (no result: S1P2 antag, S1P2 agonist)
O=[N+]([O-])c1cccc(/C=N/Nc2cc(Cl)nc(-c3ccccc3)n2)c1	none
CCN(CC)CCCNc1cc2n(c(=O)n1)CCc1cc(OC)c(OC)cc1-2	none
Cc1ccc(S(=O)(=O)NC(C(=O)Oc2ccc3c(C(F)(F)F)cc(=O)oc3c2)c2ccccc2)cc1 (stereo unspecified)	GALR2 antag 35 (no result: S1P2 antag, S1P2 agonist) | GALR2 ant conf inactive | BLA inh counter 31
CC(=O)c1nn(-c2ccc(Br)cc2)cc1C(=O)c1ccccc1	GALR2 ag 8.6 (no result: S1P2 antag, S1P2 agonist) | GALR2 agon conf inactive | BLA act counter inactive
Cc1cc(C)c(NC(=O)CCCC(=O)O)c(Cl)c1	GALR2 ag 13 | GALR2 agon conf inactive | BLA act counter inactive
Cc1cc(N2CCOCC2)ccc1/C=C\[N+](=O)[O-]	none (no result: S1P2 antag, S1P2 agonist)
O=C(Nc1cccc(O)c1)C(Cc1ccccc1)N1C(=O)c2cccc3cccc(c23)C1=O (stereo unspecified)	GALR2 ag 10 (no result: S1P2 antag, S1P2 agonist) | GALR2 agon conf inactive | BLA act counter inactive
COC(=O)c1cc2ccsc2n1CC(=O)Nc1cc(C)cc(C)c1	none | GALR2 agon conf inactive | BLA act counter inactive
C#CCNc1cc(C)nc2ncnn12	GALR2 ag 13 | GALR2 agon conf inactive | BLA act counter inactive
O=S(=O)(NCC1CCCO1)c1cc(Cl)ccc1Cl (stereo unspecified)	none
CCOC(=O)c1cnn(-c2nc3c(C)cccc3s2)c1C	GALR2 antag 32 | GALR2 ant conf inactive | BLA inh counter inactive
CN(/N=C\c1ccc(O)c(O)c1)c1nc(-c2ccccc2)cc(-c2ccccc2)n1	GALR2 antag 47 (no result: S1P2 antag, S1P2 agonist) | GALR2 ant conf 64 | BLA inh counter 81
CCCCCCn1c2c(c(=N)c3c1CCC3)CCC2	none
CC(Sc1nnc(NC2CCCCC2)s1)C(=O)Nc1ccc2c(c1)C(=O)c1ccccc1C2=O (stereo unspecified)	none (no result: S1P2 antag, S1P2 agonist)
CN1CCN(C(=S)NC(=O)/C=C/c2cccc3ccccc23)CC1	GALR2 ag 22 | GALR2 agon conf inactive | BLA act counter inactive
COC(=O)c1cn(NC(=O)c2cccc(N(C)C)c2)c(=O)c2ccccc12	none
Cc1cccc(NC(=O)/C(C#N)=C/c2cn(CC(=O)NCc3ccco3)c3ccccc23)c1C	GALR2 ag 29 (no result: S1P2 antag, S1P2 agonist) | GALR2 agon conf 11 | BLA act counter 8.2
Cc1cc2c(cc1C)/C(=C\C(N)=O)NC(C)(C)C2	none (no result: S1P2 antag, S1P2 agonist)
